# Results taken from PubChem BioAssay.
# Where “and” joins values, the source holds several entries; their conditions need not be identical. Equal entries are not always repeated. Calls of active or inactive are those of the source. Unless noted, no rule for the calls is given here.
# What was measured:
# [1] = compound effects on lung adenocarcinoma cell viability – A549, calcein-AM fluorescence, 48 h, basal, profiling panel (AID 1162); conditions: higher = more signal; also: test concentration not given here
# [2] = compound effects on differentiated 3T3-L1 adipocyte viability – cell-based, 3T3-L1 adipocytes, calcein-AM fluorescence, 48 h, basal, profiling panel (AID 1163); conditions: 3T3-L1 adipocytes viability, higher = more signal; also: test concentration not given here
# [3] = compound effects on hepatocellular carcinoma cell viability – HepG2, calcein-AM fluorescence, 48 h, basal, profiling panel (AID 1164); conditions: higher = more signal; also: test concentration not given here
# [4] = compound effects on multiple myeloma cell viability – MM1S, calcein-AM fluorescence, 48 h, basal, profiling panel (AID 1165); conditions: higher = more signal; also: test concentration not given here
# [5] = calcein-AM signal in unstimulated myeloma cells – cell-based, calcein-AM fluorescence, 48 h, PK04 Diversity Set, profiling panel (AID 1166); conditions: RPMI8226 myeloma viability, higher = more signal;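 also: cells grown under basal conditions without added stimulus; test concentration not given here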
# [6] = JC-1 mitochondrial signal, unstimulated HepG2 cells – cell-based, JC-1 fluorescence, 24 h, 100 nL compound, profiling panel (AID 1167); conditions: HepG2 mitochondrial potential, higher = more signal; also: test concentration not given here
# [7] = JC-1 mitochondrial signal, unstimulated adipocytes – cell-based, JC-1 fluorescence, 3T3-L1 adipocytes, 24 h, 100 nL compound, profiling panel (AID 1168); conditions: JC-1 mitochondrial fluorescence, higher = more signal, called active from +8 up or from −8 down; also: test concentration not given here
# [8] = JC-1 mitochondrial signal, unstimulated myeloma cells – cell-based, JC-1 fluorescence, RPMI8226, 24 h, 100 nL compound, profiling panel (AID 1169); conditions: JC-1 mitochondrial potential fluorescence, higher = more signal; also: test concentration not given here
# [9] = JC-1 mitochondrial signal, unstimulated MM1S myeloma – cell-based, JC-1 fluorescence, 24 h, 100 nL compound, profiling panel (AID 1170); conditions: MM1S mitochondrial potential, higher = more signal; also: test concentration not given here
# [10] = resazurin metabolic signal in A549 cells – cell-based, resazurin fluorescence, 24 h, PK04 Diversity Set, profiling panel (AID 1171); conditions: A549 viability, higher = more signal, called active from +8 up or from −8 down; also: test concentration not given here
# [11] = resazurin metabolic signal in HepG2 cells – cell-based, resazurin fluorescence, 24 h, PK04 Diversity Set, profiling panel (AID 1172); conditions: HepG2 viability, higher = more signal; also: test concentration not given here
# [12] = budding yeast growth changes without added modifier – OD600, strain BY4716, 24 h, basal condition, primary screen (AID 1173); conditions: S. cerevisiae BY4716 growth, OD600, 24 h; higher = more signal, called active from +8 up or from −8 down
# [13] = viability profiling in MM1S myeloma cells – cell-based, resazurin fluorescence, basal, 24 h, PK04 Diversity Set, profiling panel (AID 1174); conditions: higher = more signal, called active from +8 up or from −8 down; also: test concentration not given here
# [14] = target: Dihydroorotate dehydrogenase (quinone), mitochondrial (Plasmodium falciparum (isolate 3D7)) (UniProt Q08210); assay: inhibition of P. falciparum DHODH – biochemical, C-terminal His tag, absorbance 600 nm, primary screen (AID 1175); conditions: PfDHODH enzyme, DCIP absorbance 600 nm; higher = more signal, called active from +8 up or from −8 down;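 also: recombinant parasite enzyme with a five histidine tag at its C terminus; test concentration not given here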
# [15] = inhibition of PAO1 biofilm formation – strain PAO1, LB-PBS medium, absorbance 600 nm, primary screen (AID 1176); also: test concentration not given here; conditions: P. aeruginosa PAO1 growth/biofilm, A600, 12 h; higher = more signal
# [16] = growth modulation of vineyard yeast isolate – strain RM11-1a, OD600, basal, 24 h, primary screen (AID 1177);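 also: cultures grown under basal conditions with no added stressor; test concentration not given here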; conditions: S. cerevisiae RM11-1a growth, OD600, 24 h; higher = more signal, called active from +8 up or from −8 down
# [17] = growth of efflux-deficient E. coli DRC39 – strain DRC39, OD650, 24 h, E. coli filamentation inducers, primary screen (AID 1178);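 also: growth measured as culture turbidity by optical density at 650 nm; test concentration not given here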; conditions: E. coli DRC39 acrAB, higher = more signal, called active from +8 up or from −8 down
# [18] = growth of efflux-deficient E. coli DRC39 – strain DRC39, OD650, 48 h, E. coli filamentation inducers, primary screen (AID 1179);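 also: screen aims at cell division blockers that make cells filament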; conditions: E. coli DRC39 delta-acrAB growth, higher = more signal, called active from +8 up or from −8 down
# [19] = viability profiling in RPMI8226 myeloma cells – cell-based, resazurin fluorescence, basal, 24 h, PK04 Diversity Set, profiling panel (AID 1180); conditions: higher = more signal;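 also: RPMI8826 multiple myeloma cell line at 5000 cells per well; test concentration not given here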
# [20] = target: E3 ubiquitin-protein ligase XIAP (Homo sapiens) (UniProt P98170); assay: small molecules binding XIAP protein – biophysical, small-molecule microarray, fluorescence 635 nm, primary screen (AID 1181); conditions: higher = more signal;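 also: score merges 667 nm emission and signal to noise over triplicate slides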
# E3 ubiquitin-protein ligase XIAP (Homo sapiens), sequence (P98170 whole entry, looked up): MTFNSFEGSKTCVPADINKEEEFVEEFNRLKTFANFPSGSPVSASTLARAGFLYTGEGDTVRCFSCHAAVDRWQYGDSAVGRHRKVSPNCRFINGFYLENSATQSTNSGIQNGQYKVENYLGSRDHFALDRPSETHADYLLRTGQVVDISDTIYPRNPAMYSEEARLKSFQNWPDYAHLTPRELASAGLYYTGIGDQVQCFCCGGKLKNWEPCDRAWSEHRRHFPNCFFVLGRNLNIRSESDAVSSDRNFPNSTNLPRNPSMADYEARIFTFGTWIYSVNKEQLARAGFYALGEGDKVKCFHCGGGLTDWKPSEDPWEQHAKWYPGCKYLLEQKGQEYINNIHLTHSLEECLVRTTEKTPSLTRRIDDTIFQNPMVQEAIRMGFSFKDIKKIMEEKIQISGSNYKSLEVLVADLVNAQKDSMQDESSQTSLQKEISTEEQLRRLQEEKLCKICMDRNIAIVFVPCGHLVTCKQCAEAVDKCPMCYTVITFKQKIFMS
# Dihydroorotate dehydrogenase (quinone), mitochondrial (Plasmodium falciparum (isolate 3D7)), sequence (Q08210 whole entry, looked up): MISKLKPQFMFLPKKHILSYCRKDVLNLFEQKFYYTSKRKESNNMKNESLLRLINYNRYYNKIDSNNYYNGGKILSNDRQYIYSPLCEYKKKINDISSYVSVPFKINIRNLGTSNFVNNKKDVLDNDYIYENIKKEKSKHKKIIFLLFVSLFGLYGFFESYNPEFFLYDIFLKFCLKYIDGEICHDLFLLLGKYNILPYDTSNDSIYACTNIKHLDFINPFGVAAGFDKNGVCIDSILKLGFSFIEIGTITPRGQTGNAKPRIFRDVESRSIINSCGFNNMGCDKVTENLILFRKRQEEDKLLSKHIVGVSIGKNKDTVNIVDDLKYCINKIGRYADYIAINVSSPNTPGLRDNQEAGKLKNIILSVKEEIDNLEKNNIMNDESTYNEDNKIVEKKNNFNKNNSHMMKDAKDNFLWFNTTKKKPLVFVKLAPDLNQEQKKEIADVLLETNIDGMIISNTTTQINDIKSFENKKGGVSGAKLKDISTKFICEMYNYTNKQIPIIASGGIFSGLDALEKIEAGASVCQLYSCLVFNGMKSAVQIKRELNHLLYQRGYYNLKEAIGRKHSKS
Compound,z-score [1],z-score [2],z-score [3],z-score [4],z-score [5],z-score [6],z-score [7],z-score [8],z-score [9],z-score [10],z-score [11],z-score [12],z-score [13],composite z-score [14],z-score [15],z-score [16],z-score [17],z-score [18],z-score [19],composite z-score [20]
CC(C)=CCCC(C)=CCON=C1C[C@@H](O)[C@@H](O)[C@@H]2[C@@H]3C(=O)N([C@@H](C)c4ccccc4)C(=O)[C@@H]3CC[C@H]12,0.0319,0.2,0.446,-2.88,-0.0017,0.374,1.08 (inactive),0.0351,-1.78,-1.38 (inactive),-1.03,-3.41 (inactive),-0.339 (inactive),-1.48 (inactive),0.365 (inactive),-2.18 (inactive),-1 (inactive),-0.666 (inactive),-0.637,0.104
C=CCN(Cc1ccccc1)C(=O)C(c1cccs1)N(C(=O)/C=C\C(=O)O)c1ccc(CCO)cc1 (stereo not given),-0.636 and -0.0917,0.0605 and -0.16,0.391 and 0.373,1.49 and 1.81,0.586 and 0.894,1.26 and 0.706,0.645 (inactive) and 1.1 (inactive),0.648 and 0.272,-1.19 and -0.751,-0.29 (inactive) and -0.14 (inactive),-0.42 and -0.633,0.0593 (inactive) and -0.0181 (inactive),-0.0351 (inactive) and -0.273 (inactive),-0.866 (inactive) and -0.0473 (inactive),-0.208 (inactive) and 0.233 (inactive),0.374 (inactive) and 0.514 (inactive),0.866 (inactive) and 0.736 (inactive),0.722 (inactive) and 0.609 (inactive),0.565 and -0.122,-0.0987 and 0.035
CO[C@@H]1C=CCC(=O)N2CCC[C@H]2C(=O)OC[C@H](C)C(=O)OC[C@H]1C,0.616,0.345,1.33,0.383,-0.87,0.872,0.673 (inactive),-0.0289,0.331,0.87 (inactive),0.445,-0.774 (inactive),-0.694 (inactive),0.634 (inactive),-0.72 (inactive),0.134 (inactive),1.08 (inactive),0.858 (inactive),0.312,0.0595
